According to ChEMBL document CHEMBL1201862, “PubChem BioAssay data set” (2004):
Several values for one entry are separate records, joined by “and”; a condition that tells them apart may be missing. Equal entries are not always repeated.

Test: A High Throughput Confirmatory Assay used to Identify Novel Compounds that Inhibit Mycobacterium Tuberculosis in the absence of Glycerol using Purified and Synthesized Compounds (8).
Assay type: functional; call rule not given here
For `O=C(NCCc1ccc(Cl)cc1)c1ccc(CNc2c(N3CCOCC3)c(=O)c2=O)cc1`, the IC90 was > 100 µM (active).
For `O=C(c1ccc(CNc2c(N3CCOCC3)c(=O)c2=O)cc1)N1CCC(c2ccccc2)CC1`, the IC90 was > 68.9 µM (active).
For `CC(=O)c1ccc(NC(=O)c2ccc(CNc3c(N4CCOCC4)c(=O)c3=O)cc2)cc1`, the IC90 was > 100 µM (active).
For `O=C(NCCc1ccc(Cl)cc1)C1CCC(CNc2c(N3CCCCC3)c(=O)c2=O)CC1` (stereo not drawn), the IC90 was > 83.3 µM (active).
With `CC1CCN(C(=O)c2ccc(CNc3c(N4CCCC4)c(=O)c3=O)cc2)CC1` the IC90 was > 100 µM (active).
In the case of `O=C(c1ccc(CNc2c(N3CCCC3)c(=O)c2=O)cc1)N1CC=C(c2ccccc2)CC1`, the IC90 is reported as > 100 µM (active) and > 47.2 µM (active).
With `O=C(C1CCC(CNc2c(N3CCCCC3)c(=O)c2=O)CC1)N1CCCCC1` (stereo not drawn) the IC90 was > 83.3 µM (active).
In the case of `CC1CCCN(C(=O)C2CCC(CNc3c(N4CCCCC4)c(=O)c3=O)CC2)C1` (stereo not drawn), the IC90 is reported as > 100 µM (active).
In the case of `O=C(c1ccc(CNc2c(N3CCCC3)c(=O)c2=O)cc1)N1CCC(c2ccccc2)CC1`, the IC90 is reported as > 100 µM (active).
For `O=C(c1ccc(CNc2c(N3CCCC3)c(=O)c2=O)cc1)N1CCc2ccccc2C1`, the IC90 was > 100 µM (active).
In the case of `CC1CCCN(C(=O)c2ccc(CNc3c(N4CCCCC4)c(=O)c3=O)cc2)C1` (stereo not drawn), the IC90 is reported as > 100 µM (active).
For `COc1ccc(N2CCN(C(=O)c3ccc(CNc4c(N5CCOCC5)c(=O)c4=O)cc3)CC2)cc1`, the IC90 was > 100 µM (active).
For `O=C(c1ccc(CNc2c(N3CCCC3)c(=O)c2=O)cc1)N1CCN(c2ccccc2)CC1`, the IC90 was > 100 µM (active).
